Measured values taken from the supplement of paper PMC11732987, “Enantioselective OTUD7B fragment discovery through chemoproteomics screening and high-throughput optimisation” (Communications Chemistry, 2025).

Legend:
Test in all cases: log2 ratio of Biotin-Ahx-Ub-VS probe labelling (fragment/DMSO); higher = less target engagement (more negative = stronger competition), active = hit call of the paper (q ≤ 0.05, log2 ratio ≤ -1)
Settings in all cases: compound concentration: 200 uM; treatment time: 3 h
[1] = molecular target: T1, USP19 (UniProt O94966)
T1 sequence (whole entry): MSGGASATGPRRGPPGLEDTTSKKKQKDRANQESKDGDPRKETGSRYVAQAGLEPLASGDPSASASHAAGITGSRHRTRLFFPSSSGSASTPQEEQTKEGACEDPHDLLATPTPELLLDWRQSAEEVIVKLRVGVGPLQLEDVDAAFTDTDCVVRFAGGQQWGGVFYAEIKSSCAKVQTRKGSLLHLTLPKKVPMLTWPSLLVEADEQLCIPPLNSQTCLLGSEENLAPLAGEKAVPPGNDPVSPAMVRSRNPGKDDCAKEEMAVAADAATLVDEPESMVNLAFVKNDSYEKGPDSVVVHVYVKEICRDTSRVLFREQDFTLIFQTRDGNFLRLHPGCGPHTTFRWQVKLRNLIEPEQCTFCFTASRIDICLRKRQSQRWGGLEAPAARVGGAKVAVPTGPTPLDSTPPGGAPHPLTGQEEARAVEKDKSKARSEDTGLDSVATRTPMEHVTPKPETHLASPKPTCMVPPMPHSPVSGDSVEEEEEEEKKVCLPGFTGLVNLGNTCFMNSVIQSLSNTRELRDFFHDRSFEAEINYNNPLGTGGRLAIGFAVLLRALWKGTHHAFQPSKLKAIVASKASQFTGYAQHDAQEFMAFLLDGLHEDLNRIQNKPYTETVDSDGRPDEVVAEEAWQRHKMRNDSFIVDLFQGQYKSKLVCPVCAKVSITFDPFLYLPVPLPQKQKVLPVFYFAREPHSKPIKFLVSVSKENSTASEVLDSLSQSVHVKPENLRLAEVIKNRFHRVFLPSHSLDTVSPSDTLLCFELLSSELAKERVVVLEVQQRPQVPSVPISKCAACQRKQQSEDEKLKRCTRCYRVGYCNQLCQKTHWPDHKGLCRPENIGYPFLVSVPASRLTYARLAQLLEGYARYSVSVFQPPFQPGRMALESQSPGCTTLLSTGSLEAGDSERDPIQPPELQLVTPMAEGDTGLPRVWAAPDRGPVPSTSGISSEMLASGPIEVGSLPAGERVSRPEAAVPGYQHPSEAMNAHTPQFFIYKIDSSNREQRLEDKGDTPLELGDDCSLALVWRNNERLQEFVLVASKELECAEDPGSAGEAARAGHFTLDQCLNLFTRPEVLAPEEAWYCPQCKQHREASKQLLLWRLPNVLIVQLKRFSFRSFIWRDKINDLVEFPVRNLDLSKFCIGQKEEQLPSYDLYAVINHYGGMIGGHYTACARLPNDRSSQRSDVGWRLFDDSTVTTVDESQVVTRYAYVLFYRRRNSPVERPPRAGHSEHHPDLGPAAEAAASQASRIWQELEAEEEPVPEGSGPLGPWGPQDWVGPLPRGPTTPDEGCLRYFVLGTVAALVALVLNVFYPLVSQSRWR
How it was run: (§1)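 HEK293T lysate in Tris/CHAPS/IGEPAL buffer with protease inhibitors (495 µg per sample) was given fragment at 200 µM or vehicle for 3 h, in triplicate. It then received Biotin-Ahx-Ub-VS at 0.5 µM final for 1 h. Labelled DUBs were NeutrAvidin-enriched, digested with LysC and trypsin, and run by diaPASEF LC-MS/MS. Values are average log2 fragment/vehicle ratios by unpaired t-test on global-median-normalised Spectronaut quantities of proteins with ≥2 unique peptides.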

[2] = molecular target: T2, USP22 (UniProt Q9UPT9)
T2 sequence (whole entry): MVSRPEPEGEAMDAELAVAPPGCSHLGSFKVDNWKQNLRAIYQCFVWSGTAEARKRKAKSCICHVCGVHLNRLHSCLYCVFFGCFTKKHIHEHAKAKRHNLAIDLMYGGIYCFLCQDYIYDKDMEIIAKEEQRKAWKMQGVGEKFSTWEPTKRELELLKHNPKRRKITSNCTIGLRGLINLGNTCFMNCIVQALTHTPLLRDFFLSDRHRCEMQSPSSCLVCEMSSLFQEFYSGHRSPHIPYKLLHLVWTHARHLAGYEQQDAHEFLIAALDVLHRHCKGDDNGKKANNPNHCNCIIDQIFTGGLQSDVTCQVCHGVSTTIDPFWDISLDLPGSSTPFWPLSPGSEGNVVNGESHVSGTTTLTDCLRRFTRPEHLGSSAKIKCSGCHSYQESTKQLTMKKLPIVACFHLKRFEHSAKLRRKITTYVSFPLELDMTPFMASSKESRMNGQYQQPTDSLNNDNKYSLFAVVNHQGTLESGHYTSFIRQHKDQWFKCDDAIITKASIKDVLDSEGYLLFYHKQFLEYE
How it was run: as §1

[3] = molecular target: USP24 (UniProt Q9UPU5)
How it was run: as §1

[4] = molecular target: T3, USP25 (UniProt Q9UHP3)
T3 sequence (whole entry): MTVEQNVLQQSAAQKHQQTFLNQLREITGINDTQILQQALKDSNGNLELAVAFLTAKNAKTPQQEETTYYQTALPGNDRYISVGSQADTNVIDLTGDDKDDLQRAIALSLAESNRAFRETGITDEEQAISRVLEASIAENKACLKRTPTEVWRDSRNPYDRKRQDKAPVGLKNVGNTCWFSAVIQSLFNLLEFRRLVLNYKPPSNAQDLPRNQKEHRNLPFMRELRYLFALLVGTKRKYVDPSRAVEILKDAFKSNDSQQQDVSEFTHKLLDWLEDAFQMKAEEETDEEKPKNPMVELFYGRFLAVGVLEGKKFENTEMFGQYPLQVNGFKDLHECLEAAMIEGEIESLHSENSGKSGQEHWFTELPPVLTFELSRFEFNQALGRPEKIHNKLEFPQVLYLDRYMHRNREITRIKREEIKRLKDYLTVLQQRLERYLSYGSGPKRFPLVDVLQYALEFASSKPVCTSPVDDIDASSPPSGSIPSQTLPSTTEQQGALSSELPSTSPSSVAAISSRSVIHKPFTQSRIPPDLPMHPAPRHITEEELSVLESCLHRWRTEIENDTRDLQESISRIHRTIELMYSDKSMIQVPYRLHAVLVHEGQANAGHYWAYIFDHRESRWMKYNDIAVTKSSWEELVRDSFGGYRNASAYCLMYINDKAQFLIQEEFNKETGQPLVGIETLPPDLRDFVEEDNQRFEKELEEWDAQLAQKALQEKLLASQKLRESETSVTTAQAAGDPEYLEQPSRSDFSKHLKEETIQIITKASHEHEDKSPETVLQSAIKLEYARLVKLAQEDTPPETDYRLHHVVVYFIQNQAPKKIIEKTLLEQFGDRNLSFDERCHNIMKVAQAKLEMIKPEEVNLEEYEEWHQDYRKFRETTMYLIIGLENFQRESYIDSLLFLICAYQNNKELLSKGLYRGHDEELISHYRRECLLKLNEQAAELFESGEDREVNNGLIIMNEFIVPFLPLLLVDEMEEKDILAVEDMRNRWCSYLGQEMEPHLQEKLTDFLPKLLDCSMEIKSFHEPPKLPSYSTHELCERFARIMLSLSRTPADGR
How it was run: as §1

[5] = molecular target: T4, USP28 (UniProt Q96RU2)
T4 sequence (whole entry): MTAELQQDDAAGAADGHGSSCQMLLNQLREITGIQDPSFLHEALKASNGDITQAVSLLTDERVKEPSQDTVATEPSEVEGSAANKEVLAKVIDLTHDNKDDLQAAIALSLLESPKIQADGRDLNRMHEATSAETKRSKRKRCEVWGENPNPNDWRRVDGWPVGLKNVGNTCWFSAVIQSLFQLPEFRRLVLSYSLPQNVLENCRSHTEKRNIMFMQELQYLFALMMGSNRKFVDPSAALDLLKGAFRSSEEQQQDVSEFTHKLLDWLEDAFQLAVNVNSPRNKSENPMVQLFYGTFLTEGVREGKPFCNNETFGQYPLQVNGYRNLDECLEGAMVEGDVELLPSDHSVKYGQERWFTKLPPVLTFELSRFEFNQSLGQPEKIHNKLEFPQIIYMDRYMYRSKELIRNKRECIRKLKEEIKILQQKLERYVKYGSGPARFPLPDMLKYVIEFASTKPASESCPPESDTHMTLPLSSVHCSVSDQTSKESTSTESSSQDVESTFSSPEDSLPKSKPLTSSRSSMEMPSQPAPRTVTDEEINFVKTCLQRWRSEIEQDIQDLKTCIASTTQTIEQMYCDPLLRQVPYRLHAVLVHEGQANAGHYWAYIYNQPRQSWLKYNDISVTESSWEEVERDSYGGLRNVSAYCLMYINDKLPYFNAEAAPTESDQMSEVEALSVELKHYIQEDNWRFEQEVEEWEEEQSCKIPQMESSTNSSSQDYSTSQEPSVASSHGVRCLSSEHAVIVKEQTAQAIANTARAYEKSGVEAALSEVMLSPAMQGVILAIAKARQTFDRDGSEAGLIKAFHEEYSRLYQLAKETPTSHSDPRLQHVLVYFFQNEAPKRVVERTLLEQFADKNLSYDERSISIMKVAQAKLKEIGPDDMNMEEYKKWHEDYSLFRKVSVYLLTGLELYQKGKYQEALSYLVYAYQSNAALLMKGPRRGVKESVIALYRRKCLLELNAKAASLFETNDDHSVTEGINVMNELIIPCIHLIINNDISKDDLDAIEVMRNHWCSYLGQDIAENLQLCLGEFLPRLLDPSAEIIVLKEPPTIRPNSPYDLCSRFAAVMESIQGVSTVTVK
How it was run: as §1

Measured: log2 ratio of Biotin-Ahx-Ub-VS probe labelling

Sequence of USP24 (Q9UPU5 whole entry): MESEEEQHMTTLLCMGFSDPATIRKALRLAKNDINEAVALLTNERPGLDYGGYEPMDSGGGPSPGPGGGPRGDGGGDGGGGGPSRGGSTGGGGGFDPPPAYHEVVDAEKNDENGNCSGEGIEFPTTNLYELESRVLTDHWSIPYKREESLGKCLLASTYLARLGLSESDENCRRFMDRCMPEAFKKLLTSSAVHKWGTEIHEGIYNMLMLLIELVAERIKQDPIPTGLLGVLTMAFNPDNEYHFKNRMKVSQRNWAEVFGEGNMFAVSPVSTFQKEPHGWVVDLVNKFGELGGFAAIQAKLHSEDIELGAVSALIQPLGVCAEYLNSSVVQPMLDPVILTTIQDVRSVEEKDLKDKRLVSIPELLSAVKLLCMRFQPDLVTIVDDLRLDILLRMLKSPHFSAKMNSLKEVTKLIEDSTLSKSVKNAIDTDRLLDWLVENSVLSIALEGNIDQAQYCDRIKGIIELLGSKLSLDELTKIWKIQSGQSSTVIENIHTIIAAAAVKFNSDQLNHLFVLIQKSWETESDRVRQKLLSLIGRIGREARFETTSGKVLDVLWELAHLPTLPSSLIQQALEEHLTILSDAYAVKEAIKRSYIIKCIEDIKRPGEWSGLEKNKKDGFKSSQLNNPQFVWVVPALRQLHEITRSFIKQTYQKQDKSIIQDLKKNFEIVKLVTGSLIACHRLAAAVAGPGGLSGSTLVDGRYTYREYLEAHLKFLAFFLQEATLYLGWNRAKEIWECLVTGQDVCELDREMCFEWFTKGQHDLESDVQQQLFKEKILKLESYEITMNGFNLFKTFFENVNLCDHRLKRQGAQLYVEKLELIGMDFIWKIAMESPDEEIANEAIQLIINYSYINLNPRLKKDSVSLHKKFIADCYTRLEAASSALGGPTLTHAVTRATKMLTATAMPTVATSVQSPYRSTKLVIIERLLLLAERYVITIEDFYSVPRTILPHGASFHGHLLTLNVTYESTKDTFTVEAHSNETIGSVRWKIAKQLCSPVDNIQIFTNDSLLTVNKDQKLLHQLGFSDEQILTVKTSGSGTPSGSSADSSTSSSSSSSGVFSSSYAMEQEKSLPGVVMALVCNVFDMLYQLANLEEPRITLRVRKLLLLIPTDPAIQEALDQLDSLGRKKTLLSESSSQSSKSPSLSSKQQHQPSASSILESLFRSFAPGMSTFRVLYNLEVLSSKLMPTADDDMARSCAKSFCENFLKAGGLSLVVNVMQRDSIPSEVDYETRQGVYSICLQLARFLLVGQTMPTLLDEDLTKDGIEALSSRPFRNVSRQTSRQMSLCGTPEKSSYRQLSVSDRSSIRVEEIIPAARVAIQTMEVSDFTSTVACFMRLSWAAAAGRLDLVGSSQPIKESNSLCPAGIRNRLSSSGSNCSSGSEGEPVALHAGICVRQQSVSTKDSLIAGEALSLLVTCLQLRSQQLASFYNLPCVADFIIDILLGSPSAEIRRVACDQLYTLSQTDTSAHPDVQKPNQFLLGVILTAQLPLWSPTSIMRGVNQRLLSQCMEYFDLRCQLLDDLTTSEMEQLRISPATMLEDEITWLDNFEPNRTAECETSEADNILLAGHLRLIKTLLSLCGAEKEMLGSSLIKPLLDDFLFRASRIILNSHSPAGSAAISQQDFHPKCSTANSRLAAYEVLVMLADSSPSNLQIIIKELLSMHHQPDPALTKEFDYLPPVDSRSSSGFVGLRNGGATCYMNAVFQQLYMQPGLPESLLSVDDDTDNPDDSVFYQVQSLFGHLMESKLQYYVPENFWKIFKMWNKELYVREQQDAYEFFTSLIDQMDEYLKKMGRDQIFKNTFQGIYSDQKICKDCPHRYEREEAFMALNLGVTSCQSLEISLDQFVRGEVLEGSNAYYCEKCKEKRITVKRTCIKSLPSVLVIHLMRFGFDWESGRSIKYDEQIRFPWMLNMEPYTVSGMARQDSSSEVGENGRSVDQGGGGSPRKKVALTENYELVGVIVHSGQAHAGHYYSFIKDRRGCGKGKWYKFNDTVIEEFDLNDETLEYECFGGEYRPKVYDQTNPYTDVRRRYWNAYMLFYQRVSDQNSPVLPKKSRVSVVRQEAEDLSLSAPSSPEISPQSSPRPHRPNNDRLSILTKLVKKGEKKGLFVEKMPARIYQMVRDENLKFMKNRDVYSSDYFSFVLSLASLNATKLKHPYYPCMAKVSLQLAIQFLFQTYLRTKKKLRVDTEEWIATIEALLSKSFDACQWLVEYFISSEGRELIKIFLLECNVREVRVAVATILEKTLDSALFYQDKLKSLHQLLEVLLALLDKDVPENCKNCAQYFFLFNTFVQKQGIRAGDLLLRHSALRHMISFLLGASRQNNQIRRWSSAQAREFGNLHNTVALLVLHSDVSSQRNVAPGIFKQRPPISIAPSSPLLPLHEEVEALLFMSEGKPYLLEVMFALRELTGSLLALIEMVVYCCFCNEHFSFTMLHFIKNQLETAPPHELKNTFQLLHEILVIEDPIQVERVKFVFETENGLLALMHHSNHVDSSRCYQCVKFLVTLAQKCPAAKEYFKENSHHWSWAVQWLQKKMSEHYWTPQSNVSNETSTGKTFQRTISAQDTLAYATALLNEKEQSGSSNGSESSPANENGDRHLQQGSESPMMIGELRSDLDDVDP

NC(=O)C1CCCN(C(=O)CCl)C1 (stereo not given)
inactive: [1] -0.249 | [2] 0.245 | [3] -0.257 | [4] -0.119 | [5] -0.348
